Reference: PubChem BioAssay (NCATS)
Results filed as inconclusive are left out. Entries that show only a call come without a potency. Active and inactive are the calls of the source. The call rests on the fitted dose curve; in most records, active means well fitted inhibition curve with a large enough effect; inconclusive means small, poorly fitted or top-dose-only effect; inactive means flat fitted curve, though single readings scatter.

The compounds below were run on ATS189 (assay: qHTS profiling for inhibitors of Plasmodium falciparum proliferation (AID 504749; further: nearly all actives have a fitted effect of over 60% in size)). Conditions: P. falciparum in erythrocytes, SYBR Green DNA, 72 h; series mostly up to 28.7 µM.
In short: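 Quantitative HTS: compounds pinned into medium, infected erythrocytes added (0.3% parasitemia, 2.5% hematocrit), 72 h culture at 37 C under 5% CO2. Saponin/Triton lysis with SYBR Green I, overnight RT, then fluorescence read.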
Potency means the concentration at half of the fitted maximal effect.

**Q.** `O=C(Oc1cccc2cccnc12)c1ccccc1` was tested. Which Potency did it give?
**A.** inactive

**Q.** `NC(=O)C1(N2CCCCC2)CCN(CCCC(=O)c2ccc(F)cc2)CC1` was tested. Which Potency did it give?
**A.** inactive

**Q.** With `CCOC(=O)C(C#N)=C(c1ccccc1)c1ccccc1` as the compound, how does the Potency read?
**A.** inactive

**Q.** For `COc1ccc(CN(CCN(C)C)c2ncccn2)cc1`, which Potency is on record?
**A.** inactive

**Q.** Which Potency does the source give for `CCCCC(CC)COC(=O)/C=C/c1ccc(OC)cc1` (stereo not given) here?
**A.** inactive

**Q.** Which Potency does the source give for `COc1ccc2c(c1)c1c3n2CCN(C)C3=NCC1` here?
**A.** inactive

**Q.** `O=C1C(O)=C(O)C(=O)C(O)=C1O` was tested. Which Potency did it give?
**A.** inactive

**Q.** `Cc1cc(-c2ccccc2)nnc1NCCN1CCOCC1` was tested. Which Potency did it give?
**A.** inactive

**Q.** With `COc1ccc(CCN(C)CCCN2CCc3cc(OC)c(OC)cc3CC2=O)cc1OC` as the compound, how does the Potency read?
**A.** inactive

**Q.** With `CC(C)=CCOc1ccc(/C=C/C(=O)c2ccc(OCC=C(C)C)cc2OCC(=O)O)cc1` as the compound, how does the Potency read?
**A.** inactive

**Q.** `CCOC(=O)Nc1ccc2c(c1)N(C(=O)CCN1CCOCC1)c1ccccc1S2` was tested. Which Potency did it give?
**A.** inactive

**Q.** For `CCCCNc1ccc(C(=O)OCCOCCOCCOCCOCCOCCOCCOCCOCCOC)cc1`, which Potency is on record?
**A.** inactive

**Q.** How did the Potency turn out when `NC(=O)n1c(O)c(C(=O)c2cccs2)c2cc(Cl)ccc21` was run?
**A.** inactive

**Q.** With `C=CCN1CCc2nc(N)sc2CC1` as the compound, how does the Potency read?
**A.** inactive

**Q.** How did the Potency turn out when `NS(=O)(=O)Cc1noc2ccccc12` was run?
**A.** inactive

**Q.** With `CCCCc1cc2ccccc2c(OCCN(C)C)n1` as the compound, how does the Potency read?
**A.** inactive

**Q.** With `COc1ccc(C(Cl)=C(c2ccc(OC)cc2)c2ccc(OC)cc2)cc1` as the compound, how does the Potency read?
**A.** 2820 nM (active)

**Q.** With `Cl/C(=C\n1cncn1)c1ccc(Cl)cc1Cl` as the compound, how does the Potency read?
**A.** inactive

**Q.** With `CCN(CC)CCOC(=O)C1(c2ccccc2)CCCC1` as the compound, how does the Potency read?
**A.** inactive

**Q.** For `C=C[C@@]1(C)CC(=O)[C@]2(O)[C@@]3(C)[C@@H](O)CCC(C)(C)[C@@H]3[C@H](O)[C@H](OC(C)=O)[C@@]2(C)O1`, which Potency is on record?
**A.** inactive
